# Assay results taken from publication PMC11062922 (Nature Chemical Biology, 2023).
# Where two headings read alike, the source gives them in different places.
# How the values were obtained:
# Conditions in all cases: read-out: apparent Kd, n = 1
# ACVR1 = system: ACVR1
# CLK1 = system: CLK1
# MAP2K1 = system: MAP2K1
# [1] = compound concentrations:100 nM and 1000 nM (sheet 'Lestaurtinib' of Supplementary Table 1),run:Lestaurtinib_02422_R1,Plate:MR006
# [2] = compound concentrations:100 nM and 1000 nM (sheet 'Lestaurtinib' of Supplementary Table 1),run:Lestaurtinib_02443_R3,Plate:MR009
# [3] = compound concentrations:100 nM and 1000 nM (sheet 'Lestaurtinib' of Supplementary Table 1),run:Lestaurtinib_02572_R1,Plate:MR015
# [4] = compound concentrations:100 nM and 1000 nM (sheet 'Lestaurtinib' of Supplementary Table 1),run:Lestaurtinib_02577_R1,Plate:MR016
# [5] = compound concentrations:100 nM and 1000 nM (sheet 'Lestaurtinib' of Supplementary Table 1),run:Lestaurtinib_02577_R3,Plate:MR016
# [6] = compound concentrations:100 nM and 1000 nM (sheet 'Lestaurtinib' of Supplementary Table 1),run:Lestaurtinib_02584_R3,Plate:MR017
# [7] = compound concentrations:100 nM and 1000 nM (sheet 'Lestaurtinib' of Supplementary Table 1),run:Lestaurtinib_02748_R1,Plate:MR024
# [8] = compound concentrations:100 nM and 1000 nM (sheet 'Lestaurtinib' of Supplementary Table 1),run:Lestaurtinib_02766_R3,Plate:MR027
# [9] = compound concentrations:100 nM and 1000 nM (sheet 'Lestaurtinib' of Supplementary Table 1),run:Lestaurtinib_02896_R1,Plate:MR030
# [10] = compound concentrations:100 nM and 1000 nM (sheet 'Lestaurtinib' of Supplementary Table 1),run:Lestaurtinib_02367_R2,Plate:MR003
# [11] = compound concentrations:100 nM and 1000 nM (sheet 'Lestaurtinib' of Supplementary Table 1),run:Lestaurtinib_02438_R3,Plate:MR008
# [12] = compound concentrations:100 nM and 1000 nM (sheet 'Lestaurtinib' of Supplementary Table 1),run:Lestaurtinib_02443_R1,Plate:MR009
# [13] = compound concentrations:100 nM and 1000 nM (sheet 'Lestaurtinib' of Supplementary Table 1),run:Lestaurtinib_02443_R2,Plate:MR009
# [14] = compound concentrations:100 nM and 1000 nM (sheet 'Lestaurtinib' of Supplementary Table 1),run:Lestaurtinib_02473_R1,Plate:MR010
# [15] = compound concentrations:100 nM and 1000 nM (sheet 'Lestaurtinib' of Supplementary Table 1),run:Lestaurtinib_02473_R2,Plate:MR010
# [16] = compound concentrations:100 nM and 1000 nM (sheet 'Lestaurtinib' of Supplementary Table 1),run:Lestaurtinib_02566_R1,Plate:MR014
# [17] = compound concentrations:100 nM and 1000 nM (sheet 'Lestaurtinib' of Supplementary Table 1),run:Lestaurtinib_02724_R2,Plate:MR021
# [18] = compound concentrations:100 nM and 1000 nM (sheet 'Lestaurtinib' of Supplementary Table 1),run:Lestaurtinib_02724_R3,Plate:MR021
# [19] = compound concentrations:100 nM and 1000 nM (sheet 'Lestaurtinib' of Supplementary Table 1),run:Lestaurtinib_02741_R1,Plate:MR023
substance,measurement,setting,value
Lestaurtinib,potency estimated from few doses,"ACVR1; compound concentrations:100 nM and 1000 nM (sheet 'Lestaurtinib' of Supplementary Table 1),run:Lestaurtinib_02339_R2,Plate:MR001",1510 nM
same,potency estimated from few doses,"ACVR1; compound concentrations:100 nM and 1000 nM (sheet 'Lestaurtinib' of Supplementary Table 1),run:Lestaurtinib_02407_R1,Plate:MR005",1540 nM
same,potency estimated from few doses,ACVR1; [1],1350 nM
same,potency estimated from few doses,ACVR1; [2],946 nM
same,potency estimated from few doses,"ACVR1; compound concentrations:100 nM and 1000 nM (sheet 'Lestaurtinib' of Supplementary Table 1),run:Lestaurtinib_02473_R3,Plate:MR010",958 nM
same,potency estimated from few doses,ACVR1; [3],671 nM
same,potency estimated from few doses,ACVR1; [4],1530 nM
same,potency estimated from few doses,ACVR1; [5],1360 nM
same,potency estimated from few doses,ACVR1; [6],1580 nM
same,potency estimated from few doses,ACVR1; [7],1460 nM
same,potency estimated from few doses,ACVR1; [8],1420 nM
same,potency estimated from few doses,ACVR1; [9],1240 nM
same,potency estimated from few doses,"CLK1; compound concentrations:100 nM and 1000 nM (sheet 'Lestaurtinib' of Supplementary Table 1),run:Lestaurtinib_02364_R1,Plate:MR002",130 nM
same,potency estimated from few doses,"CLK1; compound concentrations:100 nM and 1000 nM (sheet 'Lestaurtinib' of Supplementary Table 1),run:Lestaurtinib_02364_R3,Plate:MR002",175 nM
same,potency estimated from few doses,CLK1; [10],153 nM
same,potency estimated from few doses,"CLK1; compound concentrations:100 nM and 1000 nM (sheet 'Lestaurtinib' of Supplementary Table 1),run:Lestaurtinib_02367_R3,Plate:MR003",240 nM
same,potency estimated from few doses,"CLK1; compound concentrations:100 nM and 1000 nM (sheet 'Lestaurtinib' of Supplementary Table 1),run:Lestaurtinib_02407_R3,Plate:MR005",176 nM
same,potency estimated from few doses,CLK1; [1],88.2 nM
same,potency estimated from few doses,"CLK1; compound concentrations:100 nM and 1000 nM (sheet 'Lestaurtinib' of Supplementary Table 1),run:Lestaurtinib_02422_R2,Plate:MR006",4.49 nM
same,potency estimated from few doses,"CLK1; compound concentrations:100 nM and 1000 nM (sheet 'Lestaurtinib' of Supplementary Table 1),run:Lestaurtinib_02422_R3,Plate:MR006",115 nM
same,potency estimated from few doses,"CLK1; compound concentrations:100 nM and 1000 nM (sheet 'Lestaurtinib' of Supplementary Table 1),run:Lestaurtinib_02437_R1,Plate:MR007",132 nM
same,potency estimated from few doses,"CLK1; compound concentrations:100 nM and 1000 nM (sheet 'Lestaurtinib' of Supplementary Table 1),run:Lestaurtinib_02437_R2,Plate:MR007",160 nM
same,potency estimated from few doses,CLK1; [11],124 nM
same,potency estimated from few doses,CLK1; [12],154 nM
same,potency estimated from few doses,CLK1; [13],115 nM
same,potency estimated from few doses,CLK1; [2],133 nM
same,potency estimated from few doses,CLK1; [14],93.7 nM
same,potency estimated from few doses,CLK1; [15],131 nM
same,potency estimated from few doses,"CLK1; compound concentrations:100 nM and 1000 nM (sheet 'Lestaurtinib' of Supplementary Table 1),run:Lestaurtinib_02482_R3,Plate:MR011",170 nM
same,potency estimated from few doses,"CLK1; compound concentrations:100 nM and 1000 nM (sheet 'Lestaurtinib' of Supplementary Table 1),run:Lestaurtinib_02487_R2,Plate:MR012",196 nM
same,potency estimated from few doses,"CLK1; compound concentrations:100 nM and 1000 nM (sheet 'Lestaurtinib' of Supplementary Table 1),run:Lestaurtinib_02496_R3,Plate:MR013",84.6 nM
same,potency estimated from few doses,CLK1; [16],131 nM
same,potency estimated from few doses,"CLK1; compound concentrations:100 nM and 1000 nM (sheet 'Lestaurtinib' of Supplementary Table 1),run:Lestaurtinib_02566_R3,Plate:MR014",151 nM
same,potency estimated from few doses,CLK1; [3],130 nM
same,potency estimated from few doses,"CLK1; compound concentrations:100 nM and 1000 nM (sheet 'Lestaurtinib' of Supplementary Table 1),run:Lestaurtinib_02572_R2,Plate:MR015",137 nM
same,potency estimated from few doses,CLK1; [4],206 nM
same,potency estimated from few doses,CLK1; [6],202 nM
same,potency estimated from few doses,"CLK1; compound concentrations:100 nM and 1000 nM (sheet 'Lestaurtinib' of Supplementary Table 1),run:Lestaurtinib_02601_R2,Plate:MR018",232 nM
same,potency estimated from few doses,"CLK1; compound concentrations:100 nM and 1000 nM (sheet 'Lestaurtinib' of Supplementary Table 1),run:Lestaurtinib_02606_R2,Plate:MR019",69.6 nM
same,potency estimated from few doses,"CLK1; compound concentrations:100 nM and 1000 nM (sheet 'Lestaurtinib' of Supplementary Table 1),run:Lestaurtinib_02606_R3,Plate:MR019",167 nM
same,potency estimated from few doses,"CLK1; compound concentrations:100 nM and 1000 nM (sheet 'Lestaurtinib' of Supplementary Table 1),run:Lestaurtinib_02624_R1,Plate:MR020",235 nM
same,potency estimated from few doses,"CLK1; compound concentrations:100 nM and 1000 nM (sheet 'Lestaurtinib' of Supplementary Table 1),run:Lestaurtinib_02624_R2,Plate:MR020",113 nM
same,potency estimated from few doses,"CLK1; compound concentrations:100 nM and 1000 nM (sheet 'Lestaurtinib' of Supplementary Table 1),run:Lestaurtinib_02624_R3,Plate:MR020",160 nM
same,potency estimated from few doses,CLK1; [17],179 nM
same,potency estimated from few doses,CLK1; [18],163 nM
same,potency estimated from few doses,CLK1; [19],211 nM
same,potency estimated from few doses,CLK1; [7],237 nM
same,potency estimated from few doses,"CLK1; compound concentrations:100 nM and 1000 nM (sheet 'Lestaurtinib' of Supplementary Table 1),run:Lestaurtinib_02752_R1,Plate:MR025",146 nM
same,potency estimated from few doses,"CLK1; compound concentrations:100 nM and 1000 nM (sheet 'Lestaurtinib' of Supplementary Table 1),run:Lestaurtinib_02765_R1,Plate:MR026",278 nM
same,potency estimated from few doses,"CLK1; compound concentrations:100 nM and 1000 nM (sheet 'Lestaurtinib' of Supplementary Table 1),run:Lestaurtinib_02765_R3,Plate:MR026",244 nM
same,potency estimated from few doses,"CLK1; compound concentrations:100 nM and 1000 nM (sheet 'Lestaurtinib' of Supplementary Table 1),run:Lestaurtinib_02766_R1,Plate:MR027",143 nM
same,potency estimated from few doses,CLK1; [8],154 nM
same,potency estimated from few doses,"CLK1; compound concentrations:100 nM and 1000 nM (sheet 'Lestaurtinib' of Supplementary Table 1),run:Lestaurtinib_02768_R2,Plate:MR028",141 nM
same,potency estimated from few doses,"CLK1; compound concentrations:100 nM and 1000 nM (sheet 'Lestaurtinib' of Supplementary Table 1),run:Lestaurtinib_02768_R3,Plate:MR028",135 nM
same,potency estimated from few doses,"CLK1; compound concentrations:100 nM and 1000 nM (sheet 'Lestaurtinib' of Supplementary Table 1),run:Lestaurtinib_02795_R1,Plate:MR022",93.8 nM
same,potency estimated from few doses,"CLK1; compound concentrations:100 nM and 1000 nM (sheet 'Lestaurtinib' of Supplementary Table 1),run:Lestaurtinib_02802_R3,Plate:MR029",22.2 nM
same,potency estimated from few doses,CLK1; [9],136 nM
same,potency estimated from few doses,"CLK1; compound concentrations:100 nM and 1000 nM (sheet 'Lestaurtinib' of Supplementary Table 1),run:Lestaurtinib_02896_R2,Plate:MR030",82.8 nM
same,potency estimated from few doses,"CLK1; compound concentrations:100 nM and 1000 nM (sheet 'Lestaurtinib' of Supplementary Table 1),run:Lestaurtinib_03172_R3,Plate:MR031",134 nM
same,potency estimated from few doses,"CLK1; compound concentrations:100 nM and 1000 nM (sheet 'Lestaurtinib' of Supplementary Table 1),run:Lestaurtinib_03252_R1,Plate:MR032",130 nM
same,potency estimated from few doses,"CLK1; compound concentrations:100 nM and 1000 nM (sheet 'Lestaurtinib' of Supplementary Table 1),run:Lestaurtinib_03252_R2,Plate:MR032",25.4 nM
same,potency estimated from few doses,"CLK1; compound concentrations:100 nM and 1000 nM (sheet 'Lestaurtinib' of Supplementary Table 1),run:Lestaurtinib_03260_R2,Plate:MR033",248 nM
same,potency estimated from few doses,"MAP2K1; compound concentrations:100 nM and 1000 nM (sheet 'Lestaurtinib' of Supplementary Table 1),run:Lestaurtinib_02339_R1,Plate:MR001",2070 nM
same,potency estimated from few doses,"MAP2K1; compound concentrations:100 nM and 1000 nM (sheet 'Lestaurtinib' of Supplementary Table 1),run:Lestaurtinib_02367_R1,Plate:MR003",825 nM
same,potency estimated from few doses,MAP2K1; [10],1420 nM
same,potency estimated from few doses,"MAP2K1; compound concentrations:100 nM and 1000 nM (sheet 'Lestaurtinib' of Supplementary Table 1),run:Lestaurtinib_02381_R1,Plate:MR004",579 nM
same,potency estimated from few doses,"MAP2K1; compound concentrations:100 nM and 1000 nM (sheet 'Lestaurtinib' of Supplementary Table 1),run:Lestaurtinib_02381_R2,Plate:MR004",1760 nM
same,potency estimated from few doses,"MAP2K1; compound concentrations:100 nM and 1000 nM (sheet 'Lestaurtinib' of Supplementary Table 1),run:Lestaurtinib_02381_R3,Plate:MR004",2000 nM
same,potency estimated from few doses,MAP2K1; [1],1620 nM
same,potency estimated from few doses,"MAP2K1; compound concentrations:100 nM and 1000 nM (sheet 'Lestaurtinib' of Supplementary Table 1),run:Lestaurtinib_02438_R2,Plate:MR008",1630 nM
same,potency estimated from few doses,MAP2K1; [11],1400 nM
same,potency estimated from few doses,MAP2K1; [12],1540 nM
same,potency estimated from few doses,MAP2K1; [13],1360 nM
same,potency estimated from few doses,MAP2K1; [14],1690 nM
same,potency estimated from few doses,MAP2K1; [15],1430 nM
same,potency estimated from few doses,MAP2K1; [16],656 nM
same,potency estimated from few doses,MAP2K1; [3],1430 nM
same,potency estimated from few doses,MAP2K1; [5],1750 nM
same,potency estimated from few doses,"MAP2K1; compound concentrations:100 nM and 1000 nM (sheet 'Lestaurtinib' of Supplementary Table 1),run:Lestaurtinib_02584_R2,Plate:MR017",1720 nM
same,potency estimated from few doses,MAP2K1; [6],1990 nM
same,potency estimated from few doses,"MAP2K1; compound concentrations:100 nM and 1000 nM (sheet 'Lestaurtinib' of Supplementary Table 1),run:Lestaurtinib_02601_R1,Plate:MR018",876 nM
same,potency estimated from few doses,"MAP2K1; compound concentrations:100 nM and 1000 nM (sheet 'Lestaurtinib' of Supplementary Table 1),run:Lestaurtinib_02606_R1,Plate:MR019",884 nM
same,potency estimated from few doses,"MAP2K1; compound concentrations:100 nM and 1000 nM (sheet 'Lestaurtinib' of Supplementary Table 1),run:Lestaurtinib_02724_R1,Plate:MR021",1600 nM
same,potency estimated from few doses,MAP2K1; [17],2070 nM
same,potency estimated from few doses,MAP2K1; [18],1610 nM
same,potency estimated from few doses,MAP2K1; [19],2060 nM
